# Rows were chosen to be rich in hits. Some 1.2% of all compounds tested hit in one or more screens of this group.
# RGS4-Gao reg: modulators of RGS4 binding to Galphao, primary screen, biochemical, multiplexed bead flow cytometry; Guanine nucleotide-binding protein G(o) subunit alpha (Homo sapiens), P09471; actives lie on both sides; binding response (% of control), % at 10 µM; hit rate 0.33% among 220,000; in the data active means binding response below about 49% or above about 150%; inactive means in between;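 further: fluorescent Galphao activated with aluminum fluoride binding bead-coupled RGS4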
# Target sequence (P09471 whole entry, looked up): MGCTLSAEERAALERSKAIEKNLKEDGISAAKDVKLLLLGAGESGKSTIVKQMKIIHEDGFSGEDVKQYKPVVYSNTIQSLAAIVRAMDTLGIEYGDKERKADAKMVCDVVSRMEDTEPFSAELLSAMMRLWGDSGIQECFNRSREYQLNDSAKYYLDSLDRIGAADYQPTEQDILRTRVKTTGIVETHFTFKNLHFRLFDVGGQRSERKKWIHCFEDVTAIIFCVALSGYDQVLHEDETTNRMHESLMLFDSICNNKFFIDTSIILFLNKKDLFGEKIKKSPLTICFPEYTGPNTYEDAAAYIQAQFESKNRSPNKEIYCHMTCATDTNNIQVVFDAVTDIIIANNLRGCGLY
# GSH fluor: compound fluorescence on glutathione beads, profiling panel, artefact control, biophysical, 488/530 nm, flow cytometry | GSH beads flow cytometry, compound fluorescence 488/530 nm; hits give high values | fluorescence (KMESF) at 10 µM | hit rate 0.25% among 190,000; in the data active means fluorescence above about 89;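 further: glutathione beads carrying GST-tagged Bcl family fusion proteins plus one bare bead set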
# RGS7-Gao: RGS7-Galphao binding modulators, primary screen, biochemical, multiplexed bead flow cytometry; hit rate 0.35% among 220,000; binding response (% of control), % at 10 µM; actives lie on both sides; in the data active means binding response below about 49% or above about 150%; inconclusive means no clear call, values can overlap the other calls; inactive means in between;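 further: fluorescent Galphao held in activated GDP-AlF4 state binding bead-coupled RGS7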
# Avidin fluor: green autofluorescence of compounds with avidin beads – biophysical, 488/530 nm, flow cytometry, artefact control, profiling panel. compound fluorescence 488/530 nm; hits give high values. fluorescence (KMESF) at 10 µM. hit rate 0.38% among 220,000; in the data active means fluorescence above about 47
# RGS8-Gao: RGS8-Galphao binding modulators, primary screen, biochemical, multiplexed bead flow cytometry; actives lie on both sides; response (percent of control binding), % at 10 µM; hit rate 0.34% among 220,000; AID 1423, 2008; in the data active means response below about 60% or above about 140%; inactive means in between;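 further: Galphao activated as the GDP aluminium fluoride complex binding bead-coupled RGS8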
# RGS16-Gao: modulators of RGS16 binding to Galphao, primary screen, biochemical, human proteins, multiplexed bead flow cytometry | Regulator of G-protein signaling 16 (Homo sapiens) + Guanine nucleotide-binding protein … | bead-based flow cytometry RGS16-Galphao binding, fluorescence; actives lie on both sides | binding response (% of control), % at 10 µM | hit rate 0.38% among 220,000 | AID 1441, 2008; call rule not given here;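 further: Galphao activated by GDP with aluminum fluoride before binding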
# Hits are given with their value; – = inactive; ? = inconclusive; · = not tested or not shown; [ ] = remark or other dose.
SMILES,RGS4-Gao reg,GSH fluor,RGS7-Gao,Avidin fluor,RGS8-Gao,RGS16-Gao
O=C(CSc1ccc2c(c1)OCCO2)Nc1ccc(Br)cc1,–,–,–,–,–,–
NC(=O)C1CCCN(C(=O)c2ccc(Cl)cc2)C1 (stereo unspecified),–,–,–,–,–,–
COc1ccc(NC(=S)N(CCN(C)C)C(C)c2ccco2)cc1Cl (stereo unspecified),–,152,–,–,–,–
CCOn1c(=O)c(=O)n(OC)c2ccccc21,–,·,?,–,–,–
COc1cc(-c2c(C#N)c(=O)[nH]c3c2c(C)nn3-c2ccccc2)ccc1O,–,–,–,48,–,–
O=C(Cn1c(=O)oc2cccnc21)Nc1ccc(C(F)(F)F)cc1,–,·,?,–,–,–
COc1ccc(CCNC(=O)c2ccc(=O)[nH]n2)cc1OC,–,–,–,–,–,–
Cn1c(CNC(=O)c2ccccc2)nnc1SCC(=O)Nc1nccs1,–,–,–,–,–,–
O=C(CNC(=O)/C(=C\c1ccccc1)NC(=O)c1ccc(Br)cc1)OCc1ccccc1,–,–,–,–,–,–
O=C(CNS(=O)(=O)c1ccc(Br)cc1)N1CCOCC1,–,–,–,–,–,–
Cc1ccc2c(CC(=O)O)coc2c1,–,–,–,–,–,–
CCOC(=O)C1=C(C)NC(SC)=NC1c1ccc(OC)cc1 (stereo unspecified),–,111,–,–,–,–
CCOC(=O)/C(C#N)=C(C)/C=C1\Sc2ccccc2N1CC,–,–,–,70,–,–
COC(=O)c1sc2nc(CN3CCOCC3)nc(N3CCOCC3)c2c1C,–,–,–,–,–,–
Nc1nc(-c2ccc3c(c2)CCCC3)cs1,–,263,–,–,–,–
C/C(=N\NC(=O)COc1cccc(Cl)c1)c1ccc2c(c1)OCCO2,–,314,–,–,–,–
COc1ccc(OC)c(C(=O)CSc2nc3ccccc3n2CC(=O)NC(C)(C)C)c1,–,270,–,–,–,–
O=C(Cc1ccccc1[N+](=O)[O-])NCc1ccc(Cl)cc1,213[activator],–,176[activator],119,–,–
COc1ccc(Cl)cc1N(CC(=O)N/N=C/c1ccc(OC(C)C)cc1)S(=O)(=O)c1ccc(C)c([N+](=O)[O-])c1,–,–,–,–,–,–
COCCn1c(SCC(=O)NC(=O)NC(C)C)nc2ccccc21,–,–,–,51,–,–
COCCN1C(=O)c2ccccc2C(C(=O)NCc2ccco2)C1c1c[nH]c2ccccc12 (stereo unspecified),–,–,–,47,–,–
Cc1ccsc1CN(C)Cc1nc(C2CC2)no1,–,–,–,–,–,–
COc1ccc(CCn2c(C(C)C)nc3oc4ccccc4c(=O)c3c2=O)cc1,–,·,?,–,–,–
OC(CSc1ccccc1Cl)CN1CCN(c2ccccc2F)CC1 (stereo unspecified),–,–,–,89,–,–
Cc1cccc(N2CCN(Cc3cc(=O)n4ccsc4n3)CC2)c1C,–,–,–,–,–,–
SMILES,RGS4-Gao reg,GSH fluor,RGS7-Gao,Avidin fluor,RGS8-Gao,RGS16-Gao
CCCSCCCNC(=O)Cn1cc2c(n1)CCCCC2,49,–,43,–,56,–
O=C(Cn1cnc2ccccc21)OCC(=O)N1CCc2ccccc2C1,–,–,–,52,–,–
Cc1ccc(C(=O)Nc2ccc(S(=O)(=O)N3CCc4ccccc4C3)cc2)o1,–,–,–,50,–,–
O=C(OCC(=O)N1CCOCC1)c1ccc2c(c1)OCCO2,32,–,30,–,42,–
O=C1CN(C(=O)c2ccccn2)c2ccccc2N1,–,229,–,–,–,–
COc1ccc(/C(O)=C2/C(=O)C(=O)N(Cc3ccco3)C2c2cccs2)cc1 (stereo unspecified),–,–,–,–,–,–
CCN(CC)c1ccc(/C=C2\C(=O)c3ccc(C(=O)O)cc3C2=O)cc1,–,306,–,–,–,–
